Experimental data published in ChEMBL document CHEMBL4513155, “CO-ADD screening of University of Sydney (Australia) compounds” (2021).
Potency and affinity values are given separately.

What was measured:
Klebsiella pneumoniae = settings: Concentration 32 ug.mL-1; ASSAY_TEST Inhibition of Bacterial Growth; detection method Absorption (OD600); MEDIA CAMHB; plate type 384well; NBS; CORNING #3640; time 18 hr
Candida albicans = settings: 32 ug/mL
Cryptococcus neoformans = settings: Concentration 32 ug.mL-1; ASSAY_TEST Inhibition of Fungal Growth; detection method Resazurin; Absorption (OD600-OD570); plate type 384well; NBS; CORNING #3640

Row | Structure (SMILES) | Inhibition (Klebsiella pneumoniae) [%] | Inhibition (Candida albicans) [%] | Inhibition (Cryptococcus neoformans) [%]
1 | Fc1ccc(CCOc2cncc3nnc(-c4ccc(C(F)(F)F)nc4)n23)cc1F | -0.34 | 2.23 | -5.49
2 | N#Cc1ccc(-c2nnc3cncc(OCC(O)c4ccc(F)c(F)c4)n23)cc1 (stereo unspecified) | -1.23 | 4.19 | -9.99
3 | COC(COc1cncc2nnc(-c3ccc(C#N)cc3)n12)c1ccc(F)c(F)c1 (stereo unspecified) | -1.15 | 2.84 | -10.36
4 | Fc1ccc(CCOc2cncc3nnc(-c4ccc(Cl)cc4)n23)cc1F | -4.32 | 7.82 | -0.27
5 | CCN1C(=O)c2cccc3c(-c4cn(CCN5CCCNCCN(CCn6cc([C@]7(O)CC[C@H]8[C@@H]9CCc%10cc(O)ccc%10[C@H]9CC[C@@]87C)nn6)CCCNCC5)nn4)ccc(c23)C1=O.OCCN1CCN(CCCN2c3ccccc3Sc3ccc(Cl)cc32)CC1.[O-][Cl+3]([O-])([O-])[O-].[O-][Cl+3]([O-])([O-])[O-].[Zn+2] | -7.97 | 5.51 | 7.03
6 | CN(C)C(COc1cncc2nnc(-c3ccc(C#N)cc3)n12)c1ccc(F)c(F)c1 (stereo unspecified) | 3.41 | 5.98 | -16.61
7 | O.O=C1c2cccc3c(-n4cc(CN5CCCNCCN(Cc6cn(-c7ccc8c9c(cccc79)C(=O)N(CCCO)C8=O)nn6)CCCNCC5)nn4)ccc(c23)C(=O)N1CCCO.[Cl-].[Cl-].[Zn+2] | 2.32 | 7.28 | -0.18
